From PubChem BioAssay
Sampled rows, rich in hits. Any-hit rate of the full collection: about 5.9%.
VP16 counter: VP16 counterscreen qHTS for inhibitors of ROR gamma transcriptional activity; Drosophila S2 Gal4-VP16 UAS-luciferase, luminescence, 20 h; Potency, µM (titrated, usually from 53.6 µM), hits mostly inhibitors; hit rate 3.5% among 310,000; AID 2546, 2010;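 further: Gal4-VP16 expression switched on by copper sulfate through the metallothionein promoter; nearly all actives have a fitted effect of over 50% in size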
GLP-1R agonist: qHTS of GLP-1 Receptor Agonists | Glucagon-like peptide 1 receptor (Homo sapiens), P43220 | HEK293 GLP-1R CRE-luciferase, luminescence, 4-6 h; cells express a hypersensitive GLP-1R form | Potency, µM (highest dose often 45.6 µM), actives largely listed as activators | hit rate 0.007% among 380,000 | AID 624172, 2012
Target sequence (P43220 whole entry, looked up): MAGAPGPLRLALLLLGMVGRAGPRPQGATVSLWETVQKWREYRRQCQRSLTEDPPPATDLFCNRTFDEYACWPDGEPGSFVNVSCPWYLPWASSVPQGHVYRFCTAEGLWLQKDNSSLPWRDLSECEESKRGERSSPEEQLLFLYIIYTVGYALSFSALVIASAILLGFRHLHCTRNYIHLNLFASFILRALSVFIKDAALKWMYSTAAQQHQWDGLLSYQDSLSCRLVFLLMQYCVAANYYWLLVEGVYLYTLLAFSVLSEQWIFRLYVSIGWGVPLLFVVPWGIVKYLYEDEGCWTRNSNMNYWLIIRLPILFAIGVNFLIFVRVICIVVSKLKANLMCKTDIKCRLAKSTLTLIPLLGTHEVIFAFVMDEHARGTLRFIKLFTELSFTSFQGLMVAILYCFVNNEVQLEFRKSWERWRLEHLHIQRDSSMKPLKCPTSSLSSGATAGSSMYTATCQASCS
RORg inh: qHTS for inhibitors of ROR gamma transcriptional activity. Nuclear receptor ROR-gamma (Mus musculus), P51450. Drosophila S2 Gal4-RORgamma UAS-luciferase reporter, 20 h. Potency, µM (titrated, usually from 53.6 µM), hits mostly inhibitors. hit rate 5.4% among 310,000; further: nearly all actives have a fitted effect of over 60% in size
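A Gal4/UAS one-hybrid system in insect cells: metallothionein-promoter Gal4–ROR gamma fusion plus Photinus luciferase reporter. Copper sulfate 700 uM final, 20 hr ambient incubation, luminescent detection after 10 min with reagent.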
HEK293 tox: qHTS of GLP-1 Receptor Inverse Agonists: Cytotox Screen. HEK293 cAMP-luciferase reporter cells, luminescence, 24 h. Potency, µM (top dose mostly 38.3 µM), actives largely listed as inhibitors. hit rate 0.13% among 410,000;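 further: loss of luciferase light is scored as toxicity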
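Step one: seed cells (200 cells/uL, DMEM with 10% Nu serum, 1% pen-strep). Step two: 12-hour incubation at 37 deg C. Step three: pin 23 nL compound, incubate 24 hr. Step four: add luciferase reagent, read luminescence 12 min later.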
GLP1R inv ag: qHTS of GLP-1 Receptor Inverse Agonists (Inhibition Mode); hit rate 1.6% among 410,000; AID 624417, 2012; Glucagon-like peptide 1 receptor (Homo sapiens), P43220; HEK293 GLP-1R CRE-luciferase, luminescence, 24 h; GLP-1R form is constitutively active; Potency, µM (top dose mostly 38.3 µM), hits mostly inhibitors; further: nearly all actives have a fitted effect of over 55% in size
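GLP-1R inverse agonism mode: basal reporter luminescence in engineered HEK293 cells measured after one day of compound exposure at 37 deg C, with a 12 min room-temperature detection step.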
Hits are given with their value; . = inactive; ? = inconclusive; / = no result given; [ ] = remark or other dose. The call rests on the fitted dose curve; in most records, active means well fitted curve in the direction sought with a large enough effect; inconclusive means small, poorly fitted or top-dose-only effect, or another doubt; inactive means no such curve, though single readings can be large; an effect the other way counts as inactive or inconclusive.

SMILES | VP16 counter | GLP-1R agonist | RORg inh | HEK293 tox | GLP1R inv ag
CC1CCN(c2ccc(-c3cccc(NS(=O)(=O)c4ccc(F)cc4F)c3)nn2)CC1 | / | / | / | . | ?
COc1cccc(C(=O)Nc2ccccc2-c2nnc(-c3ccc(C(C)(C)C)cc3)o2)c1 | / | . | / | . | .
COc1ccc(Cl)cc1NC(=S)N(CCCN1CCOCC1)Cc1cn(C)c2ccccc12 | ? | . | 13µM | .[1.53 µM] | ?
N#CCCS(=O)(=O)c1ccccc1 | . | / | . | / | /
CCOCCCNc1nc(=S)[nH]c2cc(OC)c(OC)cc12 | . | . | ? | . | .
COc1ccc(C(=O)/C=C/c2cc(C(=O)O)cc3c2OCOC3)c(O)c1 | . | . | . | . | .
COc1cc(NC(=O)CN2C(=O)CN(C)C2=O)c(C)cc1[N+](=O)[O-] | . | . | . | . | .
COc1ccc(NC(=S)NC(=O)/C=C/c2ccco2)c(OC)c1 | 13µM | . | 13µM | ? | .
Cc1ccc(C(C[N+](=O)[O-])c2c(-c3ccccc3O)[nH][nH]c2=O)cc1 (stereo unspecified) | 11µM | . | 5µM | . | ?
CCN(CC)S(=O)(=O)c1ccc2c(c1)N(CC(=O)Nc1c(C)cc(C)cc1C)C(=O)CS2 | / | / | / | . | .
Cc1cccc(C(=O)NC2CC3CCCC(C2)N3S(=O)(=O)c2ccccc2)c1 (stereo unspecified) | . | . | . | ? | ?
Cc1csc(NC(=O)c2cc3c(s2)CCCC3)n1 | ? | . | . | . | ?
C/C(CC(=O)N1CCN(C=O)CC1)=N\NC(=O)c1ccc([N+](=O)[O-])cc1 | ? | . | 8.9µM | . | .
O=c1c2ccccc2sn1-c1cccc(Cl)c1 | / | . | / | ? | ?
CSc1nc(O)c(N=Nc2ccc(F)cc2F)c(=O)[nH]1 | 10µM | . | ? | . | ?
CC(=O)Nc1ccc(SCC(CC(C)C)N2CCN(CCc3ccccc3)CCC2=O)cc1 (stereo unspecified) | . | / | . | / | /
COc1cccc(/C=C2\SC(=S)N(CCCC(=O)N3CCCCC3CCO)C2=O)c1 (stereo unspecified) | 2.8µM | . | 3.5µM | . | ?
Cc1nn(CCC(N)=S)c2nc(-c3cccs3)cc(C(F)(F)F)c12 | 6.3µM | . | 7.1µM | . | ?
CCNC(=O)COC(=O)c1cc(-c2ccc(OC)cc2)nc2ccccc12 | . | . | . | . | .
CCc1ccc(C(=O)Nc2nc3ccccc3[nH]2)cc1 | 3.98µM | . | 2.24µM | . | ?
Fc1cccc(NC(=S)Nc2cccc3ccccc23)c1 | . | . | . | . | .
COc1cc(/C=N/NS(=O)(=O)c2ccc3ccccc3c2)ccc1OCc1ccc(C(=O)O)cc1 | ? | . | . | . | 2.51µM
Cc1cc(C)c2oc(C(=O)Nc3sc4c(c3C(=O)NCc3ccco3)CCCC4)cc(=O)c2c1 | / | / | / | . | .
Cc1onc(-c2ccccc2)c1C(=O)NC(=S)NNC(=O)c1ccccc1O | . | . | . | ? | 2.8µM
CCN(CC)c1ccc(/C=N/NC(=O)Nc2nonc2N)cc1 | . | . | 7.1µM | . | .
SMILES | VP16 counter | GLP-1R agonist | RORg inh | HEK293 tox | GLP1R inv ag
CCNC(=S)NNC(=O)c1cc(-c2cccnc2)nc2ccccc12 | ? | . | 16µM | . | .
Cc1ccc(-c2cn(-c3cccc(Cl)c3)c(S(=O)(=O)CC(=O)Nc3cccc(C)c3)n2)cc1 | / | / | / | . | 8.91µM
Cn1c(=N)n(CC(=O)c2ccc(Br)s2)c2ccccc21 | . | . | . | . | ?
Cc1ccc(NS(=O)(=O)c2cc([N+](=O)[O-])ccc2NNC(=S)Nc2cc(C)ccc2C)c(C)c1 | ? | . | ? | 11µM | ?
CCOC(=O)N1CCc2c(sc3c2c(=O)n(-c2ccc(Cl)cc2)c(=O)n3CC(=O)Nc2ccccc2)C1 | / | / | / | . | .
CCOC(=O)C1=C(CN(CC)Cc2ccccc2)NC(=O)NC1c1ccc(Cl)cc1 (stereo unspecified) | / | . | / | . | 10µM
COc1ccccc1C/C(N)=N/OC(=O)c1cccs1 | .[10 µM] | . | . | ? | .
COC(=O)c1cccnc1NC(=S)NC1CCCCC1 | 1.3µM | . | 0.63µM | . | .
COCCn1c(C)cc(O)c(C(c2ccc(OC)cc2)N2CCCCC2)c1=O (stereo unspecified) | / | / | / | . | .
Cc1nc(SC2CC(=O)N(c3ccccc3)C2=O)n[nH]1 (stereo unspecified) | 4.47µM | . | 4.47µM | . | .
CCC(=O)Nc1nc(N)n(-c2ccccc2)n1 | . | . | . | . | .
O=C(Nn1cnnc1)c1cc(-c2ccccn2)nc2ccccc12 | . | . | . | . | .
Cc1cccc(C)c1NC(=S)/C(=C(\[O-])c1cccs1)[n+]1ccccc1 | 20µM | . | ? | . | .
CCN(CC)S(=O)(=O)c1ccc(C(=O)Nc2nnc(NC(=S)Nc3ccccc3)s2)cc1 | ? | . | ? | . | .
O=c1c(-c2n[nH]c(=S)n2-c2ccccc2)cccn1Cc1cccc(Cl)c1 | . | . | 13µM | . | .
CCc1ccc(NC(=O)CO/N=C(\C)c2cc3ccccc3o2)cc1 | . | . | .[10 µM] | . | 11µM
CCNc1ncc2nc(-c3ccccc3)c(=O)n(Cc3ccc(F)cc3)c2n1 | . | / | . | / | /
COc1ccccc1NS(=O)(=O)c1ccc(Br)s1 | . | . | . | . | .
O=C(CCCCCNc1nc(=S)[nH]c2ccccc12)NCc1ccccc1Cl | ? | / | 18µM | / | /
O=C1C=CC2(C=C1)O[C@H](Cc1ccccc1)[C@@H](Cc1ccccc1)O2 | / | . | / | 2µM | ?
Cc1cnc(CNc2cc(-c3ccc4c(c3)OCO4)ncn2)cn1 | . | / | . | / | /
COc1cccc(C2CC(c3ccc(Br)cc3)=NN2C(=O)c2ccncc2)c1OC (stereo unspecified) | . | . | . | . | 10µM
CC(C)c1ccc(C2=NC(c3ccncc3)=Nc3ccc(F)cc3N2)cc1 | / | / | / | . | .
O=C(N/N=C\c1cccs1)c1sccc1-n1cccc1 | ? | . | 1.26µM | . | .
Fc1ccc(-n2ncc3c(Nc4ccc(Oc5ccc(Cl)cc5)cc4)ncnc32)cc1 | / | / | / | . | .
COc1cccc(Nc2ncc3nc(-c4cn(C)c5ccccc45)c(=O)n(CCC#N)c3n2)c1 | . | / | . | / | /
CCC/C=C(\CCC)C(NS(=O)(=O)c1ccc(Cl)cc1)c1ccccc1 (stereo unspecified) | . | / | ? | / | /
COc1cccc(C2CC(=O)Nc3cc4c(cc32)CCC4)c1 (stereo unspecified) | 13µM | . | ? | ? | ?
Cc1cc(NC(=O)COC(=O)C2CCN(S(=O)(=O)c3ccc(Cl)cc3)CC2)no1 | . | . | . | . | .
